Results: the supplement of paper PMC12339681
Where a name gives a salt, the structure may show the parent alone.

Tested on: PBMC-derived induced microglia-like cells (piMGLC)
Test: synaptosome phagocytic index relative to DMSO control (fraction of DMSO); higher = more phagocytosis
Details: concentration: 10 uM (2 uM for compounds listed in Table S2); pretreatment time: 24 h; assay time: 3 h

Row | Structure (SMILES) | synaptosome phagocytic index
1 | C[N+](C)(C)CCO.[Cl-] [Choline_(chloride)] | 0.799
2 | O=c1ncn2nc(Sc3ccc(F)cc3F)ccc2c1-c1c(Cl)cccc1Cl [Neflamapimod] | 0.984
3 | CCc1c2c(nc3ccc(OC(=O)N4CCC(N5CCCCC5)CC4)cc13)-c1cc3c(c(=O)n1C2)COC(=O)[C@]3(O)CC [Irinotecan] | 0.692
4 | NC(=O)c1cccc(-c2cccc(OC(=O)NC3CCCCC3)c2)c1 | 0.86
5 | COc1cc(/C=C/C(=O)NCCn2c(C)cc3ccccc32)cc(OC)c1OC | 0.832
6 | CO[C@H]1C(=O)[C@]2(C)[C@@H](OC)C[C@H]3OC[C@@]3(OC(C)=O)[C@H]2[C@H](OC(=O)c2ccccc2)[C@]2(O)C[C@H](OC(=O)[C@H](O)[C@@H](NC(=O)OC(C)(C)C)c3ccccc3)C(C)=C1C2(C)C [Cabazitaxel] | 0.833
7 | CCN(CC)Cc1ccc2cc(COC(=O)Nc3ccc(C(=O)NO)cc3)ccc2c1 [Givinostat_(hydrochloride_monohydrate)] | 0.482
8 | CC(=O)[C@H]1CC[C@H]2[C@@H]3CC=C4C[C@@H](O)CC[C@]4(C)[C@H]3CC[C@]12C [Pregnenolone] | 0.878
9 | CN(C)CCCN1c2ccccc2CCc2ccccc21 [Imipramine_(hydrochloride)] | 0.863
10 | CC(C)(S)[C@@H](N)C(=O)O [Penicillamine] | 0.328
11 | CC(C)CCN(CCC(C)C)C(=O)c1ccc2nc(-c3ccc(C#N)cc3)c(CCCN3CCCC3)n2c1 | 0.408
12 | CC(C)(C)C(=O)NCCCC(=O)O [Pivagabine] | 0.829
13 | Fc1c(Br)cccc1Nc1ncnc2cc3c(cc12)OCCO3 | 0.118
14 | CC1CCN(CC[C@H]2CCCN2S(=O)(=O)c2cccc(O)c2)CC1 | 0.817
15 | O=C1NC(c2ccccc2)(c2ccccc2)C(=O)N1COP(=O)(O)O [Fosphenytoin_(disodium)] | 0.487
16 | N=C(N)NC(=O)Cc1c(Cl)cccc1Cl [Guanfacine_(hydrochloride)] | 1.13
17 | COc1cc(C(=O)Nc2cc(OC(F)(F)F)ccc2-n2cncn2)ccc1OCC1CC1 | 0.921
18 | Cn1cc(-c2c[nH]c3ncnc(N4CCOCC4)c23)cc1C#N | 1.32

Row | Structure (SMILES) | synaptosome phagocytic index
19 | CC(C(=O)O)c1cccc(C(=O)c2ccccc2)c1 (stereo unspecified) [Ketoprofen] | 0.731
20 | Cc1nc2c([nH]1)-c1ccccc1N(C(=O)c1ccc(NC(=O)c3ccccc3-c3ccccc3)cc1)CC2 [Conivaptan_(hydrochloride)] | 0.827
21 | O=C1Nc2ccc(Cl)cc2[C@@](C#CC2CC2)(C(F)(F)F)O1 [Efavirenz] | 0.473
22 | C[C@@H](NC(=O)c1ccc(F)cc1)c1ccc2c(c1)CCN2C(=O)C1CCOCC1 | 0.908
23 | Cn1cc(-c2ccncc2)c(-c2ccc(OCc3ccc4ccccc4n3)cc2)n1 [Mardepodect_(hydrochloride)] | 0.503
24 | CC1=C(/C=C/C(C)=C/C=C/C(C)=C/C(=O)O)C(C)(C)CCC1 [Retinoic_acid] | 0.339
25 | CNCCCC1c2ccccc2C=Cc2ccccc21 [Protriptyline_(hydrochloride)] | 0.93
26 | C[C@H](c1ccc(F)cc1CCCC(=O)O)N(c1cc(F)ccc1F)S(=O)(=O)c1ccc(Cl)cc1 | 0.385
27 | CC12CC3CC(C)(C1)CC(N)(C3)C2 [Memantine_(hydrochloride)] | 0.724
28 | CN1CCN(C2=Nc3ccccc3Oc3ccc(Cl)cc32)CC1 [Loxapine] | 0.272
29 | C[C@H]1COCCN1c1nc(-c2cnc(N)cc2C(F)F)nc(N2CCOCC2)n1 | 0.366
30 | COC(=O)C1=C(C)NC(C)=C(C(=O)OCCN(C)Cc2ccccc2)C1c1cccc([N+](=O)[O-])c1 (stereo unspecified) [Nicardipine_(hydrochloride)] | 0.627
31 | O=C(Oc1ccccc1C(=O)O)c1ccccc1O [Salsalate] | 0.409
32 | Cc1cc(=O)n(-c2ccccc2)n1C [Antipyrine] | 0.601
33 | O=C1c2cccc3c2[C@H](CCC3)CN1[C@@H]1CN2CCC1CC2 [Palonosetron_(Hydrochloride)] | 0.526
34 | OC(Cn1cncn1)(Cn1cncn1)c1ccc(F)cc1F [Fluconazole] | 0.902
35 | O=C(O)c1ccccc1O [Salicylic_acid] | 0.557
36 | CN1C(=O)[C@@H](NC(=O)c2n[nH]c(Cc3ccccc3)n2)COc2ccccc21 | 1.15
